Reference: the supplement of paper PMC10849652
About 7,900 targets were measured; listed, in parts, are those with a hit and a random draw of the rest. About 0.6% of all pairs of compound and target were hits.

Assays:
Assay in all cases: log2 fold change, soluble protein after heating vs DMSO (PISA); higher = thermal stabilisation; K562 cells, 10 uM, 30 min; active = over 0.2 and 3.5 SD of the protein, either way, in both replicates (recomputed)
[1] = compound: C#Cc1cccc(Nc2ncnc3cc(OCCOC)c(OCCOC)cc23)c1 [erlotinib]
Procedure, shortened: (§1)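 K562 cells at 2×10^6 cells/mL were treated for 30 min with 10 μM compound, and aliquots were heated for 3 min over 48°C-58°C before pooling. Extraction used PBS with 0.5% NP-40 at 4°C, and soluble protein was the supernatant after 21,000xg for 90 min, measured by TMTpro 16plex LC-MS/MS with channel sums equalised. Thermal stability values, relative to control samples and from duplicates, are log2 fold changes.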

[2] = compound: C/C(=N\NC(=O)C1=CC(=CC=C1)S(=O)(=O)N2CCOCC2)/C3=C(C=CC(=C3)Cl)O
Procedure, shortened: as §1

[3] = compound: C1=CC(=C(C=C1Cl)C2=NC3=NC=CN=C3C(=N2)NC4=CC=NC=C4)F
Procedure, shortened: as §1

[4] = compound: C1=CC(=CC=C1C2=NC3=C(N2)C=C(C=C3)C(=O)N)OC4=CC=C(C=C4)Cl
Procedure, shortened: as §1

[5] = compound: C1=CC2=C(C=CC(=C2)/C=C\3/C(=O)NC(=NCC4=CC=CS4)S3)N=C1
Procedure, shortened: as §1

[6] = compound: C1=CC2=NC=CN=C2C=C1/C=C/3\C(=O)NC(=O)S3
Procedure, shortened: as §1

[7] = compound: C1=CC=C(C=C1)C2=NC(=C(N2)C3=CC=NC=C3)C4=CC(=C(C=C4)Cl)O
Procedure, shortened: as §1

[8] = compound: C1=CC=C2C(=C1)C3=NNC4=CC=CC(=C43)C2=O
Procedure, shortened: as §1

[9] = compound: C1CCN(C1)C(=O)NC2=CC=CC(=C2)NC3=NC=C(C(=N3)NCCC4=CN=CN4)Br
Procedure, shortened: as §1

[10] = compound: C1CN(CCC1(CC2=CC=C(C=C2)Cl)N)C3=NC=NC4=C3C=CN4
Procedure, shortened: as §1

[11] = compound: C1COCCN1CCN2C3=CC=CC=C3N=C2NC(=O)C4=CC(=CC=C4)[N+](=O)[O-] [IRAK-1-4 Inhibitor I]
Procedure, shortened: as §1

[12] = compound: C=CC(=O)N1CCC[C@@H](n2nc(-c3ccc(Oc4ccccc4)cc3)c3c(N)ncnc32)C1 [ibrutinib]
Procedure, shortened: as §1

[13] = compound: CC(=O)c1cnc2ccc(-c3cc(Cl)c(O)c(Cl)c3)nc2c1N[C@H]1CC[C@H](CN(C)C)CC1
Procedure, shortened: as §1

[14] = compound: CC(C)(C)Cn1c(N)nc2ccc(-c3[nH]c(C(C)(C)C)nc3-c3ccc(F)cc3)nc21 [ralimetinib]
Procedure, shortened: as §1

[15] = compound: CC(C)(O)CC(=O)NCCn1ccc2ncnc(Nc3ccc(Oc4cccc(C(F)(F)F)c4)c(Cl)c3)c21
Procedure, shortened: as §1

[16] = compound: CC(C)C1=C2N=C(C=C(N2N=C1)NCC3=CC=CC=C3)NCCCCCCN
Procedure, shortened: as §1

[17] = compound: CC(C)C[C@@H](C=O)NC(=O)[C@H](CC(C)C)NC(=O)[C@H](CC(C)C)NC(=O)OCc1ccccc1
Procedure, shortened: as §1

[18] = compound: CC(C)N(C[C@H]1O[C@@H](n2cnc3c(N)ncnc32)[C@H](O)[C@@H]1O)[C@H]1C[C@@H](CCc2nc3cc(C(C)(C)C)ccc3[nH]2)C1 [pinometostat]
Procedure, shortened: as §1

[19] = compound: CC1=C(C(CC(=O)N1)C2=CC=C(C=C2)C(F)(F)F)C(=O)NC3=C(C=C4C(=C3)C=NN4)F
Procedure, shortened: as §1

[20] = compound: CC1=C(C2=C(C=C1)C(=O)C3=CC=CC=C3N2CCCN)C
Procedure, shortened: as §1

Measured: log2 fold change

TRMT61A (UniProt Q96FX7)
Sequence of UniProt Q96FX7 (Q96FX7 whole entry, looked up): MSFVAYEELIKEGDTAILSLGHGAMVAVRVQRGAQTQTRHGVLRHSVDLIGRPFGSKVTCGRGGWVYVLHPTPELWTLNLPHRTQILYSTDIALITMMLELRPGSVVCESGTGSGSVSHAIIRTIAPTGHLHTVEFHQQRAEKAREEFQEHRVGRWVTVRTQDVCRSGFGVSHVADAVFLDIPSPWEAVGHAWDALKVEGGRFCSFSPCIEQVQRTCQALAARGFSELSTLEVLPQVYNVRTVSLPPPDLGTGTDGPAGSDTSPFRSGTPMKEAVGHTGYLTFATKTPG
inactive: [1] -0.03 | [2] -0.062 | [4] 0.087 | [5] -0.059 | [6] -0.07 | [7] -0.017 | [8] -0.046 | [9] 0.054 | [10] 0.054 | [11] 0.07 | [12] 0.14 | [13] -0.002 | [14] 0.06 | [15] 0.109 | [16] -0.099 | [17] 0.086 | [18] 0.188 | [19] -0.034 | [20] -0.401
active: [3] -0.354

USP25 isoform 3 (UniProt Q9UHP3)
inactive: [1] 0.007 | [2] 0.086 | [3] 0.02 | [4] 0.002 | [5] 0.028 | [6] 0.005 | [7] -0.024 | [8] 0.011 | [9] -0.038 | [10] 0.043 | [11] 0.002 | [12] -0.002 | [13] -0.019 | [14] -0.027 | [15] 0.015 | [16] 0.001 | [17] 0.052 | [18] 0.001 | [19] 0.043 | [20] 0.002

USP48 isoform 8 (UniProt Q86UV5)
inactive: [1] 0.114 | [2] 0.186 | [3] 0.14 | [4] -0.033 | [5] 0.028 | [6] -0.013 | [7] 0.049 | [8] -0.049 | [9] -0.103 | [10] -0.029 | [11] -0.09 | [12] -0.071 | [13] -0.014 | [14] 0.046 | [15] -0.207 | [16] -0.278 | [17] 0.052 | [18] 0.008 | [19] 0.003 | [20] -0.101

UBE2E3 (UniProt Q969T4)
Sequence of UniProt Q969T4 (Q969T4 whole entry, looked up): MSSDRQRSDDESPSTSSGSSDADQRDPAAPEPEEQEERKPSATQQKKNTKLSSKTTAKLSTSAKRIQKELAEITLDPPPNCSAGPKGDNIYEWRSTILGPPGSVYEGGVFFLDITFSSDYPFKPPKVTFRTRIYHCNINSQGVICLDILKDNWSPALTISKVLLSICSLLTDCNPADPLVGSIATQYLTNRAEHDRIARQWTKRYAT
inactive: [1] 0.063 | [2] 0.112 | [3] 0.152 | [4] -0.034 | [5] 0.083 | [6] 0.009 | [7] 0.014 | [8] 0.045 | [9] -0.028 | [10] -0.019 | [11] 0.106 | [12] -0.059 | [13] -0.027 | [14] 0.069 | [15] -0.046 | [16] -0.08 | [17] -0.039 | [18] 0.096 | [19] -0.019 | [20] 0.066

UCHL5 (UniProt Q9Y5K5)
Sequence of UniProt Q9Y5K5 (Q9Y5K5 whole entry, looked up): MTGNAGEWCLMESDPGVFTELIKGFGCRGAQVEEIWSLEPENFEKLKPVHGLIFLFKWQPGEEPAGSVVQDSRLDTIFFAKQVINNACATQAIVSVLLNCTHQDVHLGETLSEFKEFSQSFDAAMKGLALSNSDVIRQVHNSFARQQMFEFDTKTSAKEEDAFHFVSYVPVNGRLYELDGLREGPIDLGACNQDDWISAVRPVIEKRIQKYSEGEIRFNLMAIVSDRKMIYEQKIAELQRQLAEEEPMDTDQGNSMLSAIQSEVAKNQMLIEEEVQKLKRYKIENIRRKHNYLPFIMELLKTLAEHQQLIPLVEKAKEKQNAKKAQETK
inactive: [1] -0.018 | [2] 0.094 | [3] 0.005 | [4] -0.024 | [5] 0.036 | [6] 0.008 | [7] 0.02 | [8] 0.03 | [9] -0.001 | [10] -0.01 | [11] -0.041 | [12] -0.051 | [13] -0.012 | [14] 0.03 | [15] -0.028 | [16] -0.161 | [17] 0.054 | [18] -0.004 | [19] -0.004 | [20] -0.018

TNPO1 (UniProt Q92973)
active: [20] -0.231
inactive: [1] -0.032 | [2] 0.08 | [3] 0.038 | [4] 0.011 | [5] -0.006 | [6] 0.016 | [7] 0.008 | [8] -0.027 | [9] -0.001 | [10] 0 | [11] 0.01 | [12] 0.001 | [13] 0.043 | [14] -0.01 | [15] -0.029 | [16] -0.193 | [17] -0.011 | [18] -0.006 | [19] 0.032

VPS50 (UniProt Q96JG6)
inactive: [1] 0.008 | [2] 0.094 | [3] -0.003 | [4] -0.017 | [5] 0.088 | [6] 0.025 | [7] 0.023 | [8] -0.019 | [9] -0.022 | [10] -0.021 | [11] -0.046 | [12] -0.009 | [13] -0.003 | [14] 0.12 | [15] -0.138 | [16] -0.099 | [17] 0.053 | [18] -0.014 | [19] 0.025 | [20] 0.023

VWA3B isoform 6 (UniProt Q502W6)
inactive: [1] 0.107 | [2] -0.036 | [3] 0.213 | [4] -0.057 | [5] 0.048 | [6] 0.111 | [7] -0.214 | [8] -0.049 | [9] 0.03 | [10] -0.03 | [11] 0.043 | [12] -0.069 | [13] 0.013 | [14] -0.031 | [15] 0 | [16] -0.407 | [17] -0.256 | [18] 0.079 | [19] 0.257 | [20] 0.089

WNK1 isoform 7 (UniProt Q9H4A3)
Sequence of UniProt Q9H4A3 (Q9H4A3 whole entry, looked up): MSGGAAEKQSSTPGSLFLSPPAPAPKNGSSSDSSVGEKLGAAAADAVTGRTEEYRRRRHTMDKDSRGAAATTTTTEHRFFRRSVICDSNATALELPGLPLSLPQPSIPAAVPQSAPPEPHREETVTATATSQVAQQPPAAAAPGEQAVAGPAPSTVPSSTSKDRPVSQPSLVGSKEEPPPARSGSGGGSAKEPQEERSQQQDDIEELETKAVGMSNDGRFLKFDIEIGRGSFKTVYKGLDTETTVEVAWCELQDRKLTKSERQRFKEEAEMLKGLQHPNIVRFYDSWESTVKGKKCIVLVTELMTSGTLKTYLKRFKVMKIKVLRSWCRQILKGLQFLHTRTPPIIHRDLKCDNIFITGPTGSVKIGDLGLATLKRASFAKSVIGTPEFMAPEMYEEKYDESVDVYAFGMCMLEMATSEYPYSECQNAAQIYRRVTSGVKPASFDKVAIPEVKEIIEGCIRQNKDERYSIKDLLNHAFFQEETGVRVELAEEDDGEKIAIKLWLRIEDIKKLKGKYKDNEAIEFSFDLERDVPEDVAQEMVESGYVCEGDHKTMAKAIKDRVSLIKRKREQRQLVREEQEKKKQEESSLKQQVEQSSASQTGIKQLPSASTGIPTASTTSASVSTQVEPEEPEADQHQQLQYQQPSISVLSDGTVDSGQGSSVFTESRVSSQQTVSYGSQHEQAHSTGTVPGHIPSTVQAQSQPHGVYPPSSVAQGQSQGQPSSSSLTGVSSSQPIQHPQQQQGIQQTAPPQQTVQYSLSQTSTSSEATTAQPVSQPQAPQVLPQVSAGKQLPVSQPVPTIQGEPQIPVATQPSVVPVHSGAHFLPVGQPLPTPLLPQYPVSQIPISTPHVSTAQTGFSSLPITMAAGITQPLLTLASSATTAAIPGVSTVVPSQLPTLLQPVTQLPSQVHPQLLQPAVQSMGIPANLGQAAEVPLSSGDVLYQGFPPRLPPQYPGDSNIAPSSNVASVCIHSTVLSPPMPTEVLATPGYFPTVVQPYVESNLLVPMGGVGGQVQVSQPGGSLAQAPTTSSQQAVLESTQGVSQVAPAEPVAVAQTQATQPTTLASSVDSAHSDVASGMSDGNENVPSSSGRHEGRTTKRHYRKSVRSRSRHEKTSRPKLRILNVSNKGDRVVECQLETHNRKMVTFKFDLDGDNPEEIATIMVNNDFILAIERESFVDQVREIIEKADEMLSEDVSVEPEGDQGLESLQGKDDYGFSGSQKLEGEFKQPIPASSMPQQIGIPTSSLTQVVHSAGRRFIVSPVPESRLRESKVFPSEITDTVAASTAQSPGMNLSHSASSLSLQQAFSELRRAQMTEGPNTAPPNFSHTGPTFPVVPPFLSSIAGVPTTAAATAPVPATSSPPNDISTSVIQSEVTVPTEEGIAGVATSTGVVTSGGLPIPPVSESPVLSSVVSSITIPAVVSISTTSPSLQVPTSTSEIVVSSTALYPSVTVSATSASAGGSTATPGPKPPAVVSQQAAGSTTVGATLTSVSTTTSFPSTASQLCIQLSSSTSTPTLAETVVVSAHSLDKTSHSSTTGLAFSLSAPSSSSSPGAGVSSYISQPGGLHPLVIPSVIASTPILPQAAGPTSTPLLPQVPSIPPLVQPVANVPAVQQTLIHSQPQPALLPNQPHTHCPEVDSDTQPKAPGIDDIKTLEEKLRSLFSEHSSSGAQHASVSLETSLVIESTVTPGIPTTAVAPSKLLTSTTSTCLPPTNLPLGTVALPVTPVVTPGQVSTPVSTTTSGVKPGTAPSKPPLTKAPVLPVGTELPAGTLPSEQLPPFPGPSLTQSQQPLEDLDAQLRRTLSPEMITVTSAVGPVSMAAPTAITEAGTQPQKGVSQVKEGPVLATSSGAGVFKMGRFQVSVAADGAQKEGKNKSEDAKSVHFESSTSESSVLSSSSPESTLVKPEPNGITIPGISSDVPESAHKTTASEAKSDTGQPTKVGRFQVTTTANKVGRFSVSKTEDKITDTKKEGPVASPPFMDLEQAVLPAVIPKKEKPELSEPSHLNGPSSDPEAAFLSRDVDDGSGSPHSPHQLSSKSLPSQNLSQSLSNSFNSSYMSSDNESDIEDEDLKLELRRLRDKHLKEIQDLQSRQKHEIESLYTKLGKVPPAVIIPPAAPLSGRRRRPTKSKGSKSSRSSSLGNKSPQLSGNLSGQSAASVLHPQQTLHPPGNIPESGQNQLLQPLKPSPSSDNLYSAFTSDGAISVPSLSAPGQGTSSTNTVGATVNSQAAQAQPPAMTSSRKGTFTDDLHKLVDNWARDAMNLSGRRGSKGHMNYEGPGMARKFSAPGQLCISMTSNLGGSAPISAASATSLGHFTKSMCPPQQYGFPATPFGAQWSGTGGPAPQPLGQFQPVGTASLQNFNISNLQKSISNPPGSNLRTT
active: [17] 0.476
inactive: [1] 0.043 | [2] 0.014 | [3] 0.012 | [4] -0.003 | [5] 0.026 | [6] 0.006 | [7] -0.046 | [8] 0.021 | [9] -0.028 | [10] -0.02 | [11] 0.015 | [12] 0.01 | [13] -0.213 | [14] -0.045 | [15] 0.017 | [16] -0.005 | [18] 0.004 | [19] -0.011 | [20] 0.027

TMEM189-UBE2V1 (UniProt I3L0A0)
inactive: [1] -0.014 | [2] 0.025 | [3] 0.015 | [4] 0.019 | [5] 0.055 | [6] -0.047 | [7] 0.028 | [8] -0.009 | [9] 0.02 | [10] 0.058 | [11] 0.048 | [12] 0.022 | [13] -0.022 | [14] 0.006 | [15] -0.024 | [16] 0.031 | [17] -0.028 | [18] -0.046 | [19] 0.03 | [20] 0.037

TOM1L1 (UniProt O75674)
Sequence of UniProt O75674 (O75674 whole entry, looked up): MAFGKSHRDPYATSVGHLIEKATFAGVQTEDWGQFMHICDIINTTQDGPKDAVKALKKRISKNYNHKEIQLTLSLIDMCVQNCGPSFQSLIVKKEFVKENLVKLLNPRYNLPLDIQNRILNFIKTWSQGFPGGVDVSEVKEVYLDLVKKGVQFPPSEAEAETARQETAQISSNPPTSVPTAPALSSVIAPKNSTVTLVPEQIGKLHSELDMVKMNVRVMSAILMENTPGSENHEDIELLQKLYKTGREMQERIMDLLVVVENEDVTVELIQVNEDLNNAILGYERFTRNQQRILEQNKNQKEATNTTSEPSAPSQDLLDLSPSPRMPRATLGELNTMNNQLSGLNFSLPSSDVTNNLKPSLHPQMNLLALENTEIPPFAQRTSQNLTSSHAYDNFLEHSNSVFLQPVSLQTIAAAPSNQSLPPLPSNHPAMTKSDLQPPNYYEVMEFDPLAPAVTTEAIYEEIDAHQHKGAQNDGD
inactive: [1] 0.019 | [2] -0.009 | [3] -0.003 | [4] 0.044 | [5] -0.038 | [6] 0.037 | [7] -0.023 | [8] -0.026 | [9] 0.006 | [10] 0.076 | [11] 0.006 | [12] -0.001 | [13] -0.014 | [14] -0.047 | [15] -0.013 | [16] 0.019 | [17] 0.028 | [18] -0.023 | [19] 0.006 | [20] -0.019

USP24 (UniProt Q9UPU5)
inactive: [1] 0.126 | [2] -0.147 | [3] 0.101 | [4] -0.113 | [5] 0.092 | [6] 0.148 | [7] 0.141 | [8] 0.094 | [9] 0.181 | [10] 0.297 | [11] 0.052 | [12] 0.086 | [13] 0.156 | [14] -0.077 | [15] -0.093 | [16] 0.004 | [17] -0.043 | [18] -0.026 | [19] -0.08 | [20] 0.017

WDHD1 (UniProt O75717)
inactive: [1] 0.007 | [2] 0.173 | [3] 0.093 | [4] -0.002 | [5] 0.026 | [6] 0.038 | [7] -0.02 | [8] -0.028 | [9] -0.031 | [10] -0.013 | [11] -0.055 | [12] 0.006 | [13] -0.087 | [14] -0.038 | [15] -0.065 | [16] -0.125 | [17] 0 | [18] -0.03 | [19] -0.02 | [20] -0.063

WDR4 (UniProt P57081)
Sequence of UniProt P57081 (P57081 whole entry, looked up): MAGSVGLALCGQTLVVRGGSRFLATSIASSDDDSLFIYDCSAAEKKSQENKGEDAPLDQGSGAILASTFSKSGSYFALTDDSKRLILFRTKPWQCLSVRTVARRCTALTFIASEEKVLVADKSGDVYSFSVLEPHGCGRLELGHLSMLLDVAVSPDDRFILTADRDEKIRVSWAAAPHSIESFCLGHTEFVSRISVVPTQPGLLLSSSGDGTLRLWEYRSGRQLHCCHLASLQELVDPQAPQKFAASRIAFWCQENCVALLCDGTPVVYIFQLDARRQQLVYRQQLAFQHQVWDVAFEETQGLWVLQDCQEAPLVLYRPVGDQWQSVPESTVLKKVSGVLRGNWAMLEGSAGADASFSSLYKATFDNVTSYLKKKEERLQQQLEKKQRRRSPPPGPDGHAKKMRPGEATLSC
inactive: [1] 0.058 | [2] 0.106 | [3] 0.131 | [4] -0.012 | [5] -0.046 | [6] 0.223 | [7] 0.061 | [8] 0.011 | [9] 0.031 | [10] 0.053 | [11] 0.024 | [12] -0.052 | [13] 0.022 | [14] -0.033 | [15] -0.003 | [16] -0.005 | [17] -0.072 | [18] -0.017 | [19] 0.019 | [20] 0.028

TMEM173 (UniProt Q86WV6)
Sequence of UniProt Q86WV6 (Q86WV6 whole entry, looked up): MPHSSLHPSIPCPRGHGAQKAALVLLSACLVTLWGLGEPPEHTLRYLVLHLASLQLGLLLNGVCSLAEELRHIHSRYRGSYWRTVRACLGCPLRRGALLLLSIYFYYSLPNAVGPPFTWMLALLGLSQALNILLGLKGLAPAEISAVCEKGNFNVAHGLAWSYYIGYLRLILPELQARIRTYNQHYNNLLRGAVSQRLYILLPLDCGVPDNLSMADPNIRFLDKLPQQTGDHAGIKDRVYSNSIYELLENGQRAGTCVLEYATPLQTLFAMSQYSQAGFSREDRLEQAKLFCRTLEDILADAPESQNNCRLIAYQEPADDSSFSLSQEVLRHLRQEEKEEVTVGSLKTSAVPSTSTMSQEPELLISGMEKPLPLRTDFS
inactive: [1] 0.028 | [2] 0.018 | [3] -0.012 | [4] -0.078 | [5] 0.068 | [6] 0.019 | [7] -0.044 | [8] -0.032 | [9] 0.02 | [10] -0.05 | [11] 0.018 | [12] -0.105 | [13] 0.009 | [14] 0.067 | [15] -0.047 | [16] -0.006 | [17] 0.005 | [18] 0.012 | [19] 0.009 | [20] 0.088

TMEM9 (UniProt Q9P0T7)
Sequence of UniProt Q9P0T7 (Q9P0T7 whole entry, looked up): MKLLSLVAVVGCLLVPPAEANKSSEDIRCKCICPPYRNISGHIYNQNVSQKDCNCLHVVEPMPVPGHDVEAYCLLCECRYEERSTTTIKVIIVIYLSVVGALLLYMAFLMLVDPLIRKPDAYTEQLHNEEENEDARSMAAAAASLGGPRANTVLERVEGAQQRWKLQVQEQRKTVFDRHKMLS
inactive: [1] 0.014 | [2] 0.008 | [3] 0.254 | [4] -0.021 | [5] -0.034 | [6] -0.117 | [7] 0.037 | [8] -0.004 | [9] -0.053 | [10] -0.025 | [11] 0.076 | [12] 0.039 | [13] 0.012 | [14] -0.003 | [15] -0.07 | [16] -0.211 | [17] 0.064 | [18] -0.042 | [19] 0.067 | [20] -0.013
